Among the test systems are NCI-H23 lung; NCI-H226 lung; NCI-H322M lung; HOP-62 NSCLC; NCI-H460 lung; HOP-92 NSCLC; NCI-H522 lung; A549/ATCC NSCLC; 786-0 renal; COLO 205 colon.
What all share (experiment): NCI-60 one-dose screen, 48 h (100 = growth as untreated, 0 = no growth, -100 = all killed)
Holding throughout (settings): 10 µM unless noted

Compounds without any hit were thinned out: in the full panel of roughly 83,000, 20% have a hit.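 Each cell line was grown in a 96-well plate and treated with one concentration of compound for 48 hours. Values below 10 were considered active.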 Values without a mark were called inactive. Activity calls are given as the source filed them.

As for `O=C1[C@@H]2Cc3c([nH]c4ccccc34)[C@H](c3c(Cl)cccc3Cl)N2C(=O)CN1C1CCN(Cc2c(F)cccc2F)CC1`, the growth with NCI-H23 lung is 92.9%; with NCI-H226 lung it was 78.7%; in the assay with NCI-H322M lung, 89.1%; in the assay with HOP-62 NSCLC it was 92.9%; in the assay with NCI-H460 lung, 55.6%; in the assay on HOP-92 NSCLC, 75.9%. Besides, the growth is 93% in the assay on NCI-H522 lung, 92.3% in the assay with A549/ATCC NSCLC, 99.2% with 786-0 renal and 90.6% in the assay with COLO 205 colon.
In the case of `O=C(CCCCCCN1CC(=O)N2[C@@H](c3ccc(Cl)c(F)c3)c3[nH]c4ccccc4c3C[C@H]2C1=O)NO`, the growth with NCI-H23 lung was 95.3%; in the assay on NCI-H226 lung, 101%; in the assay with NCI-H322M lung it was 86.1%; in the assay on HOP-62 NSCLC, 78.8%; in the assay with NCI-H460 lung, 79.5%; with HOP-92 NSCLC, 92.2%. For the same molecule, the growth is 71.7% in the assay with NCI-H522 lung, 104% in the assay with A549/ATCC NSCLC, 93.9% in the assay with 786-0 renal and 97.4% with COLO 205 colon.
For the molecule `Fc1ccccc1/C=C(/C1=NCCN1)n1cnc2ccccc21`, the growth is 96% with NCI-H23 lung; 83.2% with NCI-H226 lung; 90% in the assay with NCI-H322M lung; 106% in the assay with HOP-62 NSCLC; 104% with NCI-H460 lung; 73.7% in the assay with HOP-92 NSCLC. Moreover, the growth with NCI-H522 lung was 94.3%; in the assay on A549/ATCC NSCLC, 107%; in the assay with 786-0 renal it was 99%; with COLO 205 colon it was 123%.
In the case of `Cc1cc(-c2ccc3nc(N)sc3c2)nc2ccc3[nH]ncc3c12`, the growth is 39.4% with NCI-H23 lung; 53% in the assay on NCI-H226 lung; 67.1% with NCI-H322M lung; 31.6% in the assay with HOP-62 NSCLC; 14% with NCI-H460 lung; 36.2% with HOP-92 NSCLC. Moreover, the growth was 6.95% (active) with NCI-H522 lung, 45.4% with A549/ATCC NSCLC, 64.8% in the assay with 786-0 renal and 12.5% in the assay with COLO 205 colon.
For `Cc1ccc(-c2cc(-c3cccc4ccccc34)n3c(n2)nc2ccccc23)cc1`, the growth in the assay with NCI-H23 lung was 82%; in the assay on NCI-H226 lung, 57.9%; in the assay with NCI-H322M lung it was 90.6%; with HOP-62 NSCLC it was 67.5%; in the assay on NCI-H460 lung, 21.9%; in the assay with HOP-92 NSCLC, 71.6%. The growth in the assay with NCI-H522 lung was 76.9%; in the assay with A549/ATCC NSCLC, 39.6%; in the assay on 786-0 renal, 47.6%; in the assay with COLO 205 colon it was 59.7%.
Take `CC1OC(O[C@@H]2[C@H](O)C(CO)OC(O[C@H]3COC(O[C@H]4CC[C@]5(C)[C@H]6CC[C@]78OC[C@@]9(CCC(C)(C)C[C@H]97)[C@H](O)C[C@@]8(C)[C@]6(C)CC[C@H]5C4(C)C)[C@@H](OC4OC(CO)[C@@H](O)[C@@H](O)[C@@H]4O)[C@@H]3O)[C@H]2OC2OC[C@@H](O)[C@@H](O)[C@@H]2O)[C@@H](O)[C@@H](O)[C@H]1O` (stereo not given in full): the growth with NCI-H23 lung is -62.7% (active); with NCI-H226 lung, -40% (active); with NCI-H322M lung it was -78.2% (active); with HOP-62 NSCLC it was -81% (active); in the assay with NCI-H460 lung, -65.2% (active); in the assay with HOP-92 NSCLC, -39.3% (active). In addition, the growth in the assay with NCI-H522 lung is -72.4% (active); in the assay on A549/ATCC NSCLC, -67.7% (active); in the assay on 786-0 renal, -80.9% (active); in the assay on COLO 205 colon it was -74.5% (active).
With `Cn1nc(Nc2ccccc2)c(C(=O)NN)c1N`, the growth is 100% in the assay with NCI-H23 lung; 92.5% with NCI-H226 lung; 97% in the assay on NCI-H322M lung; 99.8% with HOP-62 NSCLC; 107% in the assay with NCI-H460 lung; 111% in the assay on HOP-92 NSCLC. Besides, the growth with NCI-H522 lung was 96.9%; with A549/ATCC NSCLC, 98.3%; in the assay with 786-0 renal, 109%; in the assay with COLO 205 colon, 104%.
In the case of `COc1ccc(-c2nc(SCC(C)C)nc(N/N=C\c3cccc([N+](=O)[O-])c3)c2C#N)cc1`, the growth was 46.4% in the assay with NCI-H23 lung; 38% in the assay with NCI-H226 lung; 38.3% in the assay with NCI-H322M lung; 31.3% in the assay on HOP-62 NSCLC; 14.1% in the assay on NCI-H460 lung; 16.2% with HOP-92 NSCLC. The growth is 59.4% with NCI-H522 lung, 24.8% in the assay with A549/ATCC NSCLC, 4.44% (active) in the assay on 786-0 renal and 85.8% with COLO 205 colon.
As to `Cc1[nH]nc2ccc(-c3nc4cnc(N5CCN(C)CC5)cn4c3Nc3ccc(F)cc3Br)cc12`, the growth in the assay with NCI-H23 lung was 80.4%; in the assay on NCI-H226 lung, 87.9%; with NCI-H322M lung, 63.3%; in the assay with HOP-62 NSCLC, 67.1%; in the assay with NCI-H460 lung it was 69.6%; in the assay on HOP-92 NSCLC, 61.5%. For the same molecule, the growth in the assay on NCI-H522 lung is 67.6%; in the assay with A549/ATCC NSCLC, 58.7%; in the assay with 786-0 renal, 4.67% (active); in the assay on COLO 205 colon, 36.7%.
As to `C=CCn1c(SCC(=O)Nc2cccc(C(=O)/C=C/c3ccccc3)c2)nc2ccccc2c1=O`, the growth in the assay on NCI-H23 lung was 77.2%; in the assay with NCI-H226 lung, 78.1%; with NCI-H322M lung, 91.5%; with HOP-62 NSCLC, 113%; with NCI-H460 lung, 91.8%; with HOP-92 NSCLC, 76.1%. The growth in the assay with NCI-H522 lung was 86.2%; with A549/ATCC NSCLC, 82.6%; with 786-0 renal, 100%; in the assay on COLO 205 colon, 120%.
As to `O=C(Nc1cc(Cl)cc(Cl)c1)Nc1ccc2oc(=O)ccc2c1`, the growth with NCI-H23 lung is -6.33% (active); in the assay with NCI-H226 lung it was 32.7%; with NCI-H322M lung, 21.9%; in the assay on HOP-62 NSCLC, 40.5%; in the assay on NCI-H460 lung it was 1.17% (active); with HOP-92 NSCLC, -26.6% (active). The growth was 6.05% (active) with NCI-H522 lung, 16.2% in the assay on A549/ATCC NSCLC, 23.9% in the assay on 786-0 renal and -10.9% (active) in the assay with COLO 205 colon.
With `Cc1ccc(-c2csc(N/N=C/c3nc4ccccc4n3C3CC3)n2)cc1`, the growth in the assay with NCI-H23 lung is 82.9%; in the assay with NCI-H226 lung, 64.2%; with NCI-H322M lung, 91.5%; with HOP-62 NSCLC, 74.9%; in the assay on NCI-H460 lung, 84.4%; in the assay on HOP-92 NSCLC, 92.8%. For the same molecule, the growth in the assay on NCI-H522 lung is -72.4% (active); in the assay on A549/ATCC NSCLC, 41.1%; in the assay on 786-0 renal, 108%; in the assay with COLO 205 colon it was 8.64% (active).

The values above are taken from PubChem BioAssay (NCI).
